Laboratory results taken from the OligoGym collection.

target: MED31; test: pooled miR-30 sensor sort-seq; sequence = guide strand; settings: shRNA
Note: reference of the scale not given here.

Sequence | sensor-assay potency score (higher = more potent)
TTGCACAAATTCCAACTCCAAC | -1.8
TTTTTTGTCTTCACTGTACAAA | -0.668
TCGATTTCCAGCATCATCTGTC | 0.22
AACATGTGTAAACACTGAGGGT | -0.84
TTGCTGTTGCTGCTCTGCCAAG | -1.72
TATTGGAGCAGCTCTAACATGT | -0.528

target: MEI1; test: as above; settings: shRNA

Sequence | sensor-assay potency score (higher = more potent)
AAAGGTAACAGACAGAAGCTTG | -0.962
TGGAACAGGACTACTAAGCTGG | 0.124
TTGTGAGCTGTGTCCACTGGGC | -0.159
TTGCGCACTAACGACACGCCGG | -1.01
TTGCTCTGACACATTCCTGAGC | -0.804
TAGACTAGCTGCAGGTCTGGGA | -0.257
TCTTGCTCTGACACATTCCTGA | 0.143
TTTTCTGATTGCACTGACCATA | -0.486
TAGCACTTTCTCCCAGTCCATC | -1.62
ATGGTGAGTATAGACTAGCTGC | -0.611
TTCTCTGAATCTCTACTGGAGG | -0.666

target: MEN1; test: as above; settings: shRNA

Sequence | sensor-assay potency score (higher = more potent)
TTCTTCATCTGCACTTGCGACT | -0.844
TTCTTCACCAGCTCACGGCTGG | -0.0281
TTGTAGTCCTGGATGACAGTGG | 0.138
TCATCTGCACTTGCGACTGTGC | -1.27
TTGTGGTAGAGGGTGAGTGGGT | -0.985
TAGAGGGACAGGTCGACGGCGC | -0.785
TAGTAGGTCTTGGCTGAGGCAA | -1.23
TTCAGGTACAGCCAGCTCCGCT | -1.42
TATGACATCGGAGACCTTCTTC | 0.751
TAGATCTCCTCGTCTTCCCGGC | -0.0589
TACTTCAAAGAACTCCTTGTAG | 0.208
TTCATCTGCACTTGCGACTGTG | 0.123

target: MEPCE; test: as above; settings: shRNA

Sequence | sensor-assay potency score (higher = more potent)
TTTCGAACGGTGGTGGTCCCTT | -0.585
TAGTGTCGGATGTTTTGGCGGG | -0.437
TTGTGGAACAGGTACACAGGAC | -0.946
TAACTGAGGCAGCTGGAGGGGC | -0.431
TTCAGATGCACCCACTTGGTGA | -1.03
TGATGTGTCCGCTCCATCCAAG | -1.38
TAGTATTTGCAATAATTCCCAT | -0.782
TTGGATTCGGTAGTAGTTCTTG | 0.313
TAAGAGTCTTTCTCTTGCCATA | -1.25
TTGTTGGGGAAGACTGATGTGT | -0.599
TTCTTGTAGATCGTTTCTGTAA | -0.866
